These results are taken from PubChem BioAssay (NCATS).

Structures are written as SMILES. Where “and” joins values, the source holds several entries; their conditions need not be identical. Identical values can stand only once. Results filed as inconclusive are left out. Calls of active or inactive are those of the source. Unless noted, the rule behind the calls is not given here.

A short description of assay [1]: qHTS Assay for Identifying Gametocytocidal Compounds (AID 743244; active = well fitted curve in the direction sought with a large enough effect; an effect the other way counts as inactive or inconclusive;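 note: % is set by controls: 0 for no effect and ±100 for the full control effect; actives lower the fluorescent signal which means gametocytes are killed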). The note with it: P. falciparum 3D7 stage III-V gametocytes, alamarBlue, 72 h; max response: stronger effect = lower value. The procedure, abridged: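 Stage III–V gametocytes of P. falciparum 3D7 were seeded at 20,000 cells/well onto pre-dispensed compounds. After 72 h, 37 °C, 5% CO2, alamarBlue was added for another 24 h.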

A short description of assay [2]: qHTS profiling for inhibitors of Plasmodium falciparum (3D7) proliferation (AID 743322).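 Note: infected erythrocytes exposed to compound for 72 h before lysis; 100% = DMSO vehicle wells and 0% = 0.29 µM artemisinin.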 To be noted: P. falciparum 3D7 proliferation; at 28.7 µM (top of the series) unless noted. The procedure, abridged:
(§1)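 Parasite DNA was quantified by SYBR Green I fluorescence (ex 485, em 535 nm) after overnight lysis in saponin/Triton buffer at room temperature. Cultures at 0.3% parasitemia and 2.5% hematocrit were first exposed to compound for 72 h at 37 C; signals were normalised to artemisinin (0.29 uM) and vehicle wells.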

Assay [3] can be described thus: qHTS profiling for inhibitors of Plasmodium falciparum (DD2) proliferation (AID 743323). To be noted: lower = more inhibition; at 28.7 µM (top of the series) unless noted. Summed up:
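1536-well qHTS; infected RBCs 0.3% parasitemia/2.5% Hct final; cpd 72 h 37 C 5% CO2; lysis buffer + SYBR Green I, o/n RT dark; FI 485/535; norm. to 0.29 uM artemisinin and DMSO, plate-stack corrected.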

The nature of assay [4]: qHTS profiling for inhibitors of Plasmodium falciparum (HB3) proliferation (AID 743324; active = well fitted curve in the direction sought with a large enough effect; an effect the other way counts as inactive or inconclusive;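 note: 100% = DMSO vehicle wells and 0% = artemisinin-treated control wells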). To be noted: Plasmodium falciparum HB3 blood-stage proliferation; at 28.7 µM (top of the series) unless noted. The procedure, abridged:
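SYBR Green fluorescence (485 ex/535 em) of lysed cultures, incubated overnight at room temperature in the dark, quantifies parasite DNA. Infected erythrocytes at 0.3% parasitemia and 2.5% hematocrit were exposed 72 h; values normalized to DMSO and 0.29 uM artemisinin controls.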

A short description of assay [5]: qHTS profiling of the MIPE4 collection as inhibitors of Plasmodium falciparum (3D7) proliferation (AID 743344).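 Note: scaled between DMSO vehicle wells and 0.29 µM artemisinin as full inhibition.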 The note with it: P. falciparum 3D7 in erythrocytes, SYBR Green DNA fluorescence, 72 h; at 28.5 µM (top of the series) unless noted. The procedure, abridged: as §1
A short description of assay [6]: qHTS profiling of the MIPE4 collection as inhibitors of Plasmodium falciparum (DD2) proliferation (AID 743345). To be noted: P. falciparum Dd2 in erythrocytes, SYBR Green DNA, 72 h; at 28.5 µM (top of the series) unless noted. Summed up:
as §1

Assay [7] in a line: qHTS profiling of the MIPE4 collection as inhibitors of Plasmodium falciparum (DD2) proliferation (Rep 2) (AID 743346). The note with it: P. falciparum Dd2 in erythrocytes, SYBR Green DNA, 72 h; at 28.5 µM (top of the series) unless noted. Summed up:
as §1

Assay [8] is described as follows: qHTS profiling of the MIPE4 collection as inhibitors of Plasmodium falciparum (HB3) proliferation (AID 743347).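 Note: plate controls were DMSO vehicle wells for no effect and artemisinin wells for full effect.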 The note with it: P. falciparum HB3 in erythrocytes, SYBR Green DNA, 72 h; at 28.5 µM (top of the series) unless noted. Summed up: as §1
Assay [9] in a line: Cell Proliferation Assay Versus the ED40515 IL2 Independent ATL cell lines (AID 1053194; calls by dose curve). The note with it: ED40515 IL2-independent ATL cells. The procedure, abridged: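 CellTiter-Glo luminescence, read after 15 min at RT, gave viability of IL-2-free ED40515 cells (1000/well, RPMI plus 5% FBS) following 48 h drug exposure at 37C. Control wells held DMSO or 9.2 uM bortezomib.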

Assay [10] is described as follows: Cell Proliferation Assay Versus the ED40515 IL2 Dependent ATL cell lines (AID 1053195; calls by dose curve). The note with it: ED40515 IL2-dependent ATL cells. The procedure, abridged:
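CellTiter-Glo luminescence (15 min, RT) measured viability after 48 hours at 37C; cells were ED40515 +IL2, 1000/well, in phenol red-free RPMI with 5% FBS. Controls: DMSO and 9.2 uM bortezomib.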

Assay [11] can be described thus: High-throughput drug toxicity screening in the BPDCN cell line Gen2.2 (AID 1224824).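 Note: cells exposed to compounds for 48 h before reading.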 To be noted: Gen2.2 BPDCN cells; at 45.8 µM (top of the series) unless noted. Summed up:
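Gen2.2 cells (500/well) in phenol red-free RPMI with 10% FBS were exposed to compounds for 48 h at 37 °C, 5% CO2. Viability was read by CellTiter-Glo luminescence and normalized to DMSO (100%) and 9.2 uM bortezomib (0%).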

The nature of assay [12]: High-throughput drug toxicity screening in the BPDCN cell line Cal-1 (AID 1224825). The note with it: Cal-1 BPDCN cell viability, qHTS; at 45.8 µM (top of the series) unless noted. Summed up: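 CellTiter-Glo luminescence after 48 h compound exposure; percent activity scaled with DMSO as 100% and bortezomib (9.2 uM final) as 0%. Cal-1 cells seeded at 500/well in RPMI, 10% FBS, no phenol red.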

Assay [13] in a line: qHTS assay for measurement of the activity of small molecule inhibitors on Zika virus induced Caspase-3 activity in human iPSC derived neural progenitor cells (hNPCs) (AID 1224857; active = well fitted curve in the direction sought with a large enough effect; an effect the other way counts as inactive or inconclusive; note: nearly all actives have a fitted effect of over 65% in size; note: potency is the fitted concentration of half-maximal effect). Summed up:
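Values are percent inhibition of virus-induced caspase-3/7 signal, scaled between uninfected cells and ZIKV-infected cells. Infection used 2 FFU/cell for 6 h after 1 h compound exposure.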

The nature of assay [14]: qHTS assay for measurement of the activity of small molecule inhibitors on Zika virus induced Caspase-3 activity in human astrocytoma cells (AID 1224859; active = well fitted curve in the direction sought with a large enough effect; an effect the other way counts as inactive or inconclusive;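 note: plate controls were ZIKV-infected untreated cells for no effect and uninfected cells for full effect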). Summed up:
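Compound added 1 h pre-infection; ZIKV 2 FFU/cell on SNB-19 cells, 6 h, 37 C/5% CO2. Caspase-Glo 3/7 luminescence; values as % inhibition of ZIKV-induced caspase activity.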

Assay [15] in a line: qHTS Screen of the MIPE 4.0 Collection Against Ewings Sarcoma (TC71) (AID 1259253; active = well fitted curve in the direction sought with a large enough effect; an effect the other way counts as inactive or inconclusive; note: nearly all actives have a fitted effect of over 40% in size; note: potency is the fitted concentration of half-maximal effect). The procedure, abridged: (§2)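 Viability screen: 48 h incubation at 37C, 95% humidity, 5% CO2 with serially titrated compound, followed by CellTiter-Glo readout.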
Assay [16] is described as follows: qHTS Screen of the MIPE 4.0 Collection Against Ewings Sarcoma (RDES) (AID 1259252; active = well fitted curve in the direction sought with a large enough effect; an effect the other way counts as inactive or inconclusive; note: nearly all actives have a fitted effect of over 35% in size; note: potency is the fitted concentration of half-maximal effect). Summed up:
as §2

Assay [17] is described as follows: qHTS Screen of the MIPE 4.0 Collection Against Ewings Sarcoma (EW8) (AID 1259255; active = well fitted curve in the direction sought with a large enough effect; an effect the other way counts as inactive or inconclusive; note: nearly all actives have a fitted effect of over 35% in size; note: potency is the fitted concentration of half-maximal effect;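 for viability: 100% = DMSO-treated cells and 0% = medium-only wells without cells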). Summed up:
as §2

Assay [18] can be described thus: qHTS assay for cell viability of HEK293 cells (AID 743288; active = well fitted curve in the direction sought with a large enough effect; an effect the other way counts as inactive or inconclusive; note: % is set by controls: 0 for no effect and ±100 for the full control effect; nearly all actives have a fitted effect of over 50% in size). The note with it: ATP luminescence (CellTiter-Glo), 18 h; max response: stronger effect = lower value. The procedure, abridged: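 After 18 h compound exposure at 37 C, parental HEK293 cells (2,000/well) are lysed with CellTiter-Glo and luminescence is read following 30 min at room temperature.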
The nature of assay [19]: qHTS assay for cell viability of the p53RE-bla HCT-116 cell line (AID 743292; active = well fitted curve in the direction sought with a large enough effect; an effect the other way counts as inactive or inconclusive; note: % is set by controls: 0 for no effect and ±100 for the full control effect; nearly all actives have a fitted effect of over 55% in size). The procedure, abridged: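 Readout: CellTiter-Glo luminescence after 30 min RT. Treatment: compounds in DMSO, 16 h, 37 C. Cells: CellSensor p53RE-bla HCT-116, 4,000/well, preincubated 5 h.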

Turning to `CC1(C)Cc2c(-c3ccccc3)c(-c3ccc(Cl)cc3)c(CC(=O)O)n2C1`, in assay [1], the max response was 1.94% (inactive). Moreover, the remaining parasite growth % (stronger effect = lower value) in [2] amounted to 6.49%. Besides, in [3], the activity, percent of control stood at 13.4%. Besides, in assay [4], the remaining proliferation (% of control), lower = more inhibition amounted to 7.77%. For the same compound, the parasite growth, % of DMSO control in [5] worked out at 61%. Besides, in assay [6], the parasite growth remaining, % of DMSO control (lower = more inhibition) stood at 90.7%. Moreover, the parasite growth, % of control (lower = inhibition) in [7] was found to be 63.6%. In addition, the growth, % of control in assay [8] came to 82.7%. For the same compound, the Potency was 11.8 µM (active) in assay [9], 5.26 µM (active) in [10] and 16.6 µM (active) in assay [15]. Further, the cell viability, % of control (lower = more cytotoxic) in [11] was 71.9%. In addition, the viability (% of control) in assay [12] was found to be 78.3%. The Potency entry in assay [13] and in assay [14] was “inactive” throughout.

On to `CC(C)(C)OC(=O)CN(Cc1ccc(Cl)cc1)Cc1ccc([N+](=O)[O-])s1`, for which the remaining parasite growth % (stronger effect = lower value) in [2] is 2.82%. This compound also displayed an activity, percent of control in [3] of 3.12%. In addition, the remaining proliferation (% of control), lower = more inhibition in [4] is -1.32%. The compound further returned a parasite growth, % of DMSO control in [5] of 99.5%. For the same compound, in [6], the parasite growth remaining, % of DMSO control (lower = more inhibition) amounted to 19.7%. The same compound showed a parasite growth, % of control (lower = inhibition) in assay [7] of 26.7%. This compound displayed a growth, % of control in assay [8] of 51.3%. Further, the Potency in [9] was 29.6 µM (active); in assay [13], 10.5 µM (active); in assay [15], 2.35 µM (active). In assay [11], the cell viability, % of control (lower = more cytotoxic) came out at 18.4%. Also, the viability (% of control) in [12] was 30.5%. Moreover, the Potency result in assay [14] and in assay [16] was “inactive” throughout.

Regarding `CNC(=O)c1ccc(N2C(=S)N(c3ccc(C#N)c(C(F)(F)F)c3)C(=O)C2(C)C)cc1F`, the max response in assay [1] was 12% (inactive). The remaining parasite growth % (stronger effect = lower value) in assay [2] is 87.6%. The compound also had an activity, percent of control in assay [3] of 87.8%. Also, the remaining proliferation (% of control), lower = more inhibition in assay [4] worked out at 62.8%. This compound also registered a parasite growth, % of DMSO control in assay [5] of 53.9%. Also, the parasite growth remaining, % of DMSO control (lower = more inhibition) in [6] worked out at 86.3%. The compound also showed a parasite growth, % of control (lower = inhibition) in assay [7] of 53.7%. The growth, % of control in [8] came out at 41.9%. In addition, the Potency in assay [9] was 23.5 µM (active). The cell viability, % of control (lower = more cytotoxic) in assay [11] came to 185%. In addition, the viability (% of control) in assay [12] worked out at 112%. Also, the Potency entry in [13], in assay [14], in assay [16], in assay [15] and in assay [17] was “inactive” each time.

On to `Cc1cnc(Nc2ccc(OCCN3CCCC3)cc2)nc1Nc1cccc(S(=O)(=O)NC(C)(C)C)c1`, for which the remaining parasite growth % (stronger effect = lower value) in assay [2] stood at 1.03%. In [3], this compound registered an activity, percent of control of 52.4%. Besides, the remaining proliferation (% of control), lower = more inhibition in [4] came out at 1.48%. In assay [5], this compound registered a parasite growth, % of DMSO control of 6.36%. The compound further returned a parasite growth remaining, % of DMSO control (lower = more inhibition) in assay [6] of 25.8%. In assay [7], this compound returned a parasite growth, % of control (lower = inhibition) of 11%. The growth, % of control in assay [8] was determined as 2.63%. Further, the Potency is 33.2 µM (active) in assay [9] and 20.9 µM (active) in assay [10]. The cell viability, % of control (lower = more cytotoxic) in assay [11] was found to be 112%. The viability (% of control) in assay [12] was found to be 72.4%. Further, the Potency result in assay [13], in [14], in [16], in [15] and in [17] was “inactive” throughout.

On to `COc1ccc(-c2ccc3c(N4CCOCC4)nc(N4C[C@@H](C)O[C@@H](C)C4)nc3n2)cc1CO`, for which the remaining parasite growth % (stronger effect = lower value) in [2] is 20.8%. For the same compound, the activity, percent of control in assay [3] is 25.3%. Besides, the remaining proliferation (% of control), lower = more inhibition in assay [4] stood at 18.1%. In addition, in assay [5], the parasite growth, % of DMSO control came to 6.12%. For the same compound, in assay [7], the parasite growth, % of control (lower = inhibition) came to 17.2%. In addition, the growth, % of control in assay [8] was 5.91%. Besides, the Potency in assay [9] was 0.59 µM (active); in assay [10] it was 1.48 µM (active); in assay [16], 0.526 µM (active); in assay [15], 0.833 µM (active); in assay [17] it was 662 nM (active). Also, the cell viability, % of control (lower = more cytotoxic) in [11] came to 19.2%. The viability (% of control) in assay [12] was determined as 12.6%. Besides, the Potency result in [13] and in [14] was “inactive” each time.

On to `COc1ccc2nc(S(=O)Cc3ncc(C)c(OC)c3C)[nH]c2c1` (configuration not stated), for which the max response in assay [1] is -5.18% (inactive) and -4.42% (inactive); in assay [18] it was -16.7% (inactive). Also, the Potency entry in [19], in assay [13], in assay [14] and in assay [17] was “inactive” each time. For the same compound, in assay [2], the remaining parasite growth % (stronger effect = lower value) was 91.3% and 101%. Besides, the activity, percent of control in assay [3] is 93.3% and 100%. The remaining proliferation (% of control), lower = more inhibition in assay [4] was 79.1% and 76.7%. The compound further displayed a parasite growth, % of DMSO control in [5] of 61.2%. In addition, in [6], the parasite growth remaining, % of DMSO control (lower = more inhibition) is 95%. Besides, the parasite growth, % of control (lower = inhibition) in assay [7] stood at 72.1%. Also, the Potency is 1.05 µM (active) in [9] and 16.6 µM (active) in assay [16]. For the same compound, the cell viability, % of control (lower = more cytotoxic) in assay [11] amounted to 138%. For the same compound, the viability (% of control) in assay [12] was found to be 96.8%.
